# Source: publication PMC4336329 (PLoS ONE, 2015)
# About 2,200 (0.71%) of roughly 310,000 compounds showed an effect of 50% or more. Effects have a minus sign here. The entries come from a sample that favours strong results as a whole.
# Biological target: human ether-à-go-go-related gene (hERG) potassium channel (human, UniProt Q12809)
# Test: primary screen, population patch clamp on CHO cells stably expressing hERG; higher = less effect of the substance
# human ether-à-go-go-related gene (hERG) potassium channel, sequence (Q12809 whole entry, looked up): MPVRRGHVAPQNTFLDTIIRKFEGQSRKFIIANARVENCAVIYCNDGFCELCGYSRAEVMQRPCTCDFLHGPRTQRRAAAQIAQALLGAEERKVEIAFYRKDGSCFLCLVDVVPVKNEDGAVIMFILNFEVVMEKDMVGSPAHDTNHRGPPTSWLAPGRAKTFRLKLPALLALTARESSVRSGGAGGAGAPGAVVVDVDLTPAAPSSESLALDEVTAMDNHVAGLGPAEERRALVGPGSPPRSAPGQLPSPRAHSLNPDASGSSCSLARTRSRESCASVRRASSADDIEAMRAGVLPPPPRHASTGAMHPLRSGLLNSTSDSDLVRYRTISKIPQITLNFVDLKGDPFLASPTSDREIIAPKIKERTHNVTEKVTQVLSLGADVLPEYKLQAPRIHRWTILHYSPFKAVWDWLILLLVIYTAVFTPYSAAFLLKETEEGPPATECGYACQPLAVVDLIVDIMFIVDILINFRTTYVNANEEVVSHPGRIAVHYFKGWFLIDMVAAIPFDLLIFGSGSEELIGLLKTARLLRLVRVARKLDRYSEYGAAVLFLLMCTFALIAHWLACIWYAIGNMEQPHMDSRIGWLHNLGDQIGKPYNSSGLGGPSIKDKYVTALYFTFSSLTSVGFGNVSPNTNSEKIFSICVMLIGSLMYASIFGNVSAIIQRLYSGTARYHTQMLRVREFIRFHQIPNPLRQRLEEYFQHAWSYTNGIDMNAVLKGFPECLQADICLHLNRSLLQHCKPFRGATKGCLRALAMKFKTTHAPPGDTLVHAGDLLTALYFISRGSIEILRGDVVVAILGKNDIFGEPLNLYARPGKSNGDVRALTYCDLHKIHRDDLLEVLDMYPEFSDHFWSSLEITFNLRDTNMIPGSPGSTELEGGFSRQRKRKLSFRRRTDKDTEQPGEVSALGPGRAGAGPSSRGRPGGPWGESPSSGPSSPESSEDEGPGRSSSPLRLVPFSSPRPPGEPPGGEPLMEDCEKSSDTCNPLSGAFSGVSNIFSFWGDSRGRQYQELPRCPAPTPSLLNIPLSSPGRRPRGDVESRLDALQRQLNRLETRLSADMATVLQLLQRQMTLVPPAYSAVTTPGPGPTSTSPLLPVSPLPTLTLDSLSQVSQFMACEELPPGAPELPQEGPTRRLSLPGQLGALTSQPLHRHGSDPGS
row,SMILES,"hERG current change (%, negative = inhibition) at 1uM"
1,CCOC(=O)C1(Cc2cccc(OC)c2)CCN(Cc2ccc(OC)c(O)c2)CC1,-16.9%
2,CCOc1ccc(CN(C)C(C)C(=O)NCc2ccccc2)cc1 (stereo not shown),-21.7%
3,Cc1cc2nnc(SCc3ccccc3)n2c(N)n1,-5.86%
4,COc1ccc(CNn2c(-c3cccc(C)c3)nc3ccccc3c2=O)cc1OC,-54.8%
5,Cl.OC(COc1ccc(Cl)cc1)CN1C2=NCCCN2c2ccccc21 (stereo not shown),-82%
6,CCN(CC)S(=O)(=O)c1ccc(NC(=O)COC(=O)c2c[nH]c(=O)[nH]c2=O)cc1,11.1%
7,OCCC1CN(Cc2cc3c(cc2Cl)OCO3)CCN1Cc1ccccc1 (stereo not shown),-1.48%
8,COC(=O)c1[nH]c2cccc(OC)c2c1NC(=O)CCN1CC(C)CC(C)C1 (stereo not shown),-4.14%
9,CCOc1ccc(N2C(=O)CC(N3CCN(C4CCc5ccccc5C4)CC3)C2=O)cc1 (stereo not shown),-65.5%
10,CCOc1cccc2sc(N(CCN(CC)CC)C(=O)c3cccc([N+](=O)[O-])c3)nc12.Cl,-44.9%
11,CCN(CC(=O)NCc1ccc(Cl)cc1)C(=O)Cc1ccc(OC)cc1,-66.9%
12,COCCCNc1nc2c(-c3cccc(C)c3)nnn2c2ccc(Cl)cc12,13.3%
13,CCOc1cc(-c2nc3cc(C)ccn3c2NCC2CCCO2)ccc1O (stereo not shown),-47.3%
14,c1ccc(Cn2c(CNc3nc4ccccc4n3CCN3CCOCC3)nc3ccccc32)cc1,-54.4%
15,Cc1ccc(CSCc2ccc(C(=O)NCCCN3CCOCC3)o2)cc1,-21.2%
16,CN1C(=O)/C(=N/OC(=O)c2ccccc2)c2ccccc21,-4.57%
17,CCN(CCNC(=O)CCCn1nc(C)n2c(cc3sccc32)c1=O)c1ccccc1,-1.14%
18,Fc1ccc(N2CCN(C3=Nc4cccc5cccc3c45)CC2)cc1,-69.4%
19,COC(=O)[C@H](CCSC)NC(=O)Nc1cc(C)ccc1C,11.7%
20,Cc1ccc(S(=O)(=O)NCC2CCC(C(=O)N3CCN(C)CC3)CC2)cc1 (stereo not shown),22.1%
21,CC(C)c1ccc(NC(=O)c2ccc3c(c2)C(=O)N(Cc2cccnc2)C3=O)cc1,8.25%

row,SMILES,"hERG current change (%, negative = inhibition) at 1uM"
1,COc1ccccc1C(=O)Nc1ccnn1C1CCN(Cc2cn(C)c3ccccc23)CC1,-74.9%
2,CCOC(=O)C1CCN(C(=O)CSC2=NCCS2)CC1,8.93%
3,Cc1ccc(Cl)cc1NC(=O)CCS(=O)(=O)c1cccc2nonc12,10.8%
4,COc1ccc(S(=O)(=O)N2CCOCC2)cc1NC(=O)c1ccc(-n2nc(C)cc2C)cc1,6.25%
5,c1ccc(-c2nc(N3CCOCC3)c3ccccc3n2)nc1,5.13%
6,CC(=O)Oc1ccc(/C=C(\NC(=O)c2ccco2)C(=O)NCc2ccco2)cc1,-11%
7,CCOC(=O)CNc1c(-c2ccc(OC)cc2)nc2ccc(Cl)cn12,-68.4%
8,CCc1c(C)c2c(C)[nH]nc2oc1=O,10.5%
9,CCCCCCS(=O)[C@H]1CS(=O)(=O)C[C@@H]1S(=O)CCCCCC (stereo partly shown),-25.8%
10,COc1ccccc1C(=O)Nc1ccnn1C1CCN(CCCC2CCCC2)CC1,-93.2%
11,C=CCn1c(SCC(=O)NC(=O)NCC(C)C)nnc1C1CCCCC1,13.9%
12,CCCOc1ccc(N2CC(C(=O)NC3=NCCS3)CC2=O)cc1 (stereo not shown),-26%
13,Cc1cccc(NS(=O)(=O)c2cccc([N+](=O)[O-])c2)n1,13.7%
14,CCOc1ccc(NC(=O)CN(c2ccc(OC)cc2)S(C)(=O)=O)cc1,8.87%
15,Cc1nc2sccn2c(=O)c1S(=O)(=O)NCCc1ccccc1,-10.2%
16,CC(c1cccs1)N(Cc1ccco1)C(=S)Nc1ccccc1Cl (stereo not shown),11.9%
17,CCOC(=O)C1CCN(c2c(N3CCCC(C(=O)OCC)C3)c(=O)c2=O)CC1 (stereo not shown),8.36%
18,CCCc1cc(C(=O)N2CCCC(N3CCN(c4ccc(F)cc4)CC3)C2)no1 (stereo not shown),-74.1%
19,COc1ccc(NS(=O)(=O)c2ccc(NS(C)(=O)=O)cc2)cc1,6.82%
20,Cc1cccc(NC(=O)Nc2c(C)n(C)n(-c3ccccc3)c2=O)c1,9.37%
21,O=C(O)c1cccc(O)c1O,8.42%

row,SMILES,"hERG current change (%, negative = inhibition) at 1uM"
1,Br.CCOC(=O)c1c(CSC(=N)N)n(-c2ccc(C)cc2)c2cc(Br)c(OC(C)=O)cc12,-36.7%
2,Cc1ccc(-n2ncc3c2CCCC3NC(=O)c2ccoc2)cc1C (stereo not shown),-78.5%
3,CCN1CCN(C(=O)C2CCN(Cc3nc(-c4cccc(Cl)c4)oc3C)CC2)CC1,-21%
4,Brc1ccc2c(c1)OCCOCCOCCOCCOCCOCCO2,-60%
5,O=C(CSc1cccc2cccc(Cl)c12)NC1=NCCS1,2.37%
6,Cc1ccc(SCC(=O)Nc2ccc(N3CCN(C)CC3)c(F)c2)c(C)c1,-47.8%
7,O=C(NCCN=C1NS(=O)(=O)c2ccccc21)c1ccc2nccnc2c1,18.3%
8,O=c1[nH]c2ccccc2n1CCCN1CCC(n2c(=O)[nH]c3cc(Cl)ccc32)CC1,-46.8%
9,O=C(OCC(=O)N1CCN(C(=O)c2ccco2)CC1)c1cncc(Br)c1,6.76%
10,CCN(CC1CCCN(CCc2cccc(OC)c2)C1)C(=O)c1ccoc1 (stereo not shown),-14.5%
11,CC(C)(C)NC(=O)C(c1ccco1)N(Cc1ccc(F)cc1)C(=O)c1snc(C(N)=O)c1N (stereo not shown),-6.09%
12,CN(C)S(=O)(=O)c1ccc(C(=O)NCc2ccccn2)cc1,14.5%
13,CCCCCCCN1C(N(C)C)=NC[C@@H]1Cc1ccccc1,-69%
14,CC1(C)Cc2c(c(=S)nc(-c3ccccc3)n2CCN2CCOCC2)CO1,6.74%
15,CCC(C)(C(=O)NC1CCCCC1)N(C)C(=O)c1ccccn1 (stereo not shown),4.4%
16,CCOC(=O)C1(CCOc2ccccc2)CCN(Cc2ccc3c(c2)OCCO3)CC1,-25.8%
17,COc1ccc(/C=N/NC(=O)C2c3ccccc3Oc3ccccc32)c(OC)c1,11.6%
18,O=C(Nc1cccc(Cl)c1N1CCCC1)c1ccco1,16.2%
19,COc1ccc(CCNC(=O)C2CCCN(Cc3nc(-c4ccccc4C)oc3C)C2)cc1OC (stereo not shown),-2.12%
